# Measurements published in the supplement of paper PMC9694430.
# Tests used:
# Test in all cases: thermal shift delta Tm vs DMSO control; higher = stronger stabilization (binding)
# Conditions in all cases: 12.5 µM; protein concentration 2 µM
# LOC_OS04G57630-cb004 = test system: LOC_OS04G57630-cb004
# Method in brief: (§1)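 Purified, E. coli-expressed rice kinase domain constructs were tested by differential scanning fluorimetry in 96-well plates: 19.5 μl of 2 μM kinase in 100 mM potassium phosphate pH 7.5, 150 mM NaCl, 10% glycerol, 5 × SYPRO Orange, plus compound in DMSO. Fluorescence was read from 25°C to 95°C at 0.05°C/s. Melting temperatures came from Boltzmann fits, and the shift is the triplicate mean relative to protein with DMSO alone.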
# LOC_OS05G07850-cb002 = test system: LOC_OS05G07850-cb002
# Method in brief: as §1
# LOC_OS05G16824-cb004 = test system: LOC_OS05G16824-cb004
# Method in brief: as §1
# LOC_OS05G28520-cb001 = test system: LOC_OS05G28520-cb001
# Method in brief: as §1
# LOC_OS05G30820-cb001 = test system: LOC_OS05G30820-cb001
# Method in brief: as §1
# LOC_OS05G43570-cb004 = test system: LOC_OS05G43570-cb004
# Method in brief: as §1
# LOC_OS06G16330-cb003 = test system: LOC_OS06G16330-cb003
# Sequence of LOC_OS06G16330-cb003 (as listed by the source): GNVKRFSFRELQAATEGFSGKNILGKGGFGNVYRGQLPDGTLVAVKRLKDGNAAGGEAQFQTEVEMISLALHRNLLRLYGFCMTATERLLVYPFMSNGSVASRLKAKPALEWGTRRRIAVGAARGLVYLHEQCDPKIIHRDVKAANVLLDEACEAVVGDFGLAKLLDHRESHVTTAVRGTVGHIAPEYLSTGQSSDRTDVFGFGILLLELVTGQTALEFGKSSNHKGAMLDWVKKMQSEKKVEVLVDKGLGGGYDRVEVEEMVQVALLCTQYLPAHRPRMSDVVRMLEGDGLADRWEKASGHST
# Method in brief: as §1
# LOC_OS06G22820-cb001 = test system: T1, LOC_OS06G22820-cb001
# T1 sequence (whole entry): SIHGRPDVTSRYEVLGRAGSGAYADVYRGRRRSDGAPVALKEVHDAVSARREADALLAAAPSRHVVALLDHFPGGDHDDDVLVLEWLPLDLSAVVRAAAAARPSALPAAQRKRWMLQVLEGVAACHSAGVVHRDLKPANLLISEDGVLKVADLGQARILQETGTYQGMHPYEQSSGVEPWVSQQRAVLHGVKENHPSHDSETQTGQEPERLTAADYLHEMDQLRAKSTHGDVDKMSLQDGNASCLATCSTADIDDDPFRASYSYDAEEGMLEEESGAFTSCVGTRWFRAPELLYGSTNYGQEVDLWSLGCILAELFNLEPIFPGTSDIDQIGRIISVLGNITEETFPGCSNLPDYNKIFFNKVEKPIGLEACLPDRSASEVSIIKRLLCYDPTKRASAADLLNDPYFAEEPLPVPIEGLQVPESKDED
# Method in brief: as §1
# LOC_OS07G06570-cb004 = test system: LOC_OS07G06570-cb004
# Method in brief: as §1
# LOC_OS07G07230-cb001 = test system: LOC_OS07G07230-cb001
# Method in brief: as §1
Structure (SMILES),thermal shift delta Tm (LOC_OS04G57630-cb004) [°C],thermal shift delta Tm (LOC_OS05G07850-cb002) [°C],thermal shift delta Tm (LOC_OS05G16824-cb004) [°C],thermal shift delta Tm (LOC_OS05G28520-cb001) [°C],thermal shift delta Tm (LOC_OS05G30820-cb001) [°C],thermal shift delta Tm (LOC_OS05G43570-cb004) [°C],thermal shift delta Tm (LOC_OS06G16330-cb003) [°C],thermal shift delta Tm (LOC_OS06G22820-cb001) [°C],thermal shift delta Tm (LOC_OS07G06570-cb004) [°C],thermal shift delta Tm (LOC_OS07G07230-cb001) [°C]
Nc1nccc(Oc2ccc(NC(=O)c3c[nH]cc(-c4ccc(F)cc4)c3=O)cc2F)c1Cl,1.51,14.9,-0.78,0.3,0.92,1.01,6.76,0.86,0.57,0.36
CC(C)(C)NC(=O)c1cncn1C1CCN(c2ccc(-c3nnc(C(F)(F)F)o3)cn2)CC1,-0.11,0.05,0.92,-0.42,0.02,-0.06,-0.23,0.29,1.08,0.57
Cc1cc(Nc2nc(N[C@@H](C)c3ncc(F)cn3)ncc2Cl)[nH]n1,0.37,10.9,8.64,0.22,1.6,0.91,7.15,0.49,0.97,0.17
O=C(NC(NC(=S)Nc1ccc(F)c([N+](=O)[O-])c1)C(Cl)(Cl)Cl)C(c1ccccc1)c1ccccc1 (stereo not given),1.38,8.68,0.69,1.84,1.61,2.15,0.69,1.79,1.83,0.79
CCN(CC)CCCCNc1ncc2cc(-c3cc(OC)cc(OC)c3)c(NC(=O)NC(C)(C)C)nc2n1,-0.1,-0.15,-2.16,0.72,0.45,0.68,-0.04,0.57,1.02,0.36
Cc1cc(Nc2ncc(Cl)c(Nc3ccccc3S(=O)(=O)C(C)C)n2)c(OC(C)C)cc1C1CCNCC1 [Ceritinib (LDK378)],0.2,3.05,-1.5,0.31,0.63,0.27,4.76,0.68,1.5,0.14
Cc1ccc(Nc2cc(N[C@@H]3CCCC[C@@H]3N)nnc2C(N)=O)nc1C,-0.04,6.83,5.76,0.7,1.49,0.67,4.95,1.48,1.39,0.12
O=C(NCc1cccc(O)c1)Nc1nc(-c2ccncc2)cs1,1.08,3.27,-3.55,0.81,0.5,1.02,0.47,0.43,1.09,0.35
c1cn2cc(-c3ccc4cn[nH]c4c3)nc(Nc3ccc(N4CCOCC4)cc3)c2n1 [Entospletinib (GS-9973)],0.36,7.87,0.89,1.02,0.84,0.74,9.22,0.27,1.71,0.6
